Records with an inconclusive call do not appear. Active and inactive are the calls of the source. Unless noted, the call rests on the fitted dose curve; in most records, active means well fitted curve in the direction sought with a large enough effect; inconclusive means small, poorly fitted or top-dose-only effect, or another doubt; inactive means no such curve, though single readings can be large; an effect the other way counts as inactive or inconclusive.
Columns and labels:
[1] = target: ATP-dependent 6-phosphofructokinase (Trypanosoma brucei brucei) (UniProt O15648); assay: qHTS Assay to Find Inhibitors of T. brucei phosphofructokinase: hit validation (AID 492961);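 further: luminescence reports ADP formed as PFK phosphorylates fructose-6-phosphate with ATP; on the % scale 0 is the no-effect control and ±100 the full control effect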
Method in brief: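 Compounds titrated; %activity normalized to 0x and 1x enzyme controls, curve-fitted. Readout: ADP-Glo luminescence after 45 min room-temperature reaction of 1.25 nM PFK, 0.1 mM ATP, 0.5 mM F6P, pH 8.0.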

[2] = target: Ubiquitin carboxyl-terminal hydrolase 1 (Homo sapiens) (UniProt O94782); assay: Inhibitors of USP1/UAF1: Pilot qHTS (AID 504865);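 further: rhodamine fluorescence freed from ubiquitin-rhodamine substrate followed over time; top concentration of the series differs between compounds; on the % scale 0 is the no-effect control and ±100 the full control effect; nearly all actives have a fitted effect of over 35% in size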
Method in brief: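 Kinetic fluorescence assay: 1nM USP1/UAF1, 15 min compound preincubation, then 150nM Ub-Rho; 480/540 nm.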

[3] = target: Luciferin 4-monooxygenase (Photinus pyralis) (UniProt P08659); assay: Biochemical firefly luciferase enzyme assay for NPC (AID 624030);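 further: purified P. pyralis luciferase at 10 nM with luciferin and ATP substrate; 0% = DMSO and -100% = full luciferase inhibition by PTC124 control; nearly all actives have a fitted effect of over 70% in size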
Method in brief: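 Purified P. pyralis luciferase at 10 nM in 50 mM Tris Acetate (final), luminescence read within 5 minutes of enzyme addition to compounds. Activity normalised to PTC124 versus DMSO; concentration-response curves classed by r2, magnitude and activity.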

[4] = S16 Schwann cell viability assay (CellTiter-Glo assay) (AID 624031);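 further: cellular ATP luminescence as a viability measure; plate controls were DMSO-treated cells for no effect and cell-free wells for full effect; nearly all actives have a fitted effect of over 70% in size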
Method in brief: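 Luminescent ATP read-out (CellTiter-Glo) after 24 h compound exposure of native S16 rat Schwann cells at 37 °C. Signals were normalized between cell-free wells and DMSO-treated cells, set as 0% activity.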

[5] = S16 Schwann cell PMP22 intronic element firefly luciferase assay (AID 624032);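 further: plate controls were DMSO for no effect and PTC124 positive control mean for full effect; nearly all actives have a fitted effect of over 30% in size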
Method in brief: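 Rat S16 Schwann cells stably carrying firefly luciferase driven by a PMP22 intronic element, in 10% FBS, treated 24 h at 37 C. ONE-Glo luminescence normalized to PTC124 control and DMSO (0%); curves classed by r2, magnitude and activity.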

[6] = S16 Schwann cell PMP22 intronic element beta-lactamase assay (AID 624044; calls by dose curve;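 further: 0% = DMSO and -100% = potassium clavulanate positive control; nearly all actives have a fitted effect of over 15% in size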)
Method in brief: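 Rat S16 Schwann cells with beta-Lac driven by a PMP22 intronic element, compound-treated 24 h at 37 °C. LiveBLAzer FRET B/G read: 460 nm normalized to potassium clavulanate vs DMSO; 535 nm FRET as viability; concentration-effect curves classified.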

[7] = test system: Zika virus NS2B-NS3 protease; assay: Primary screen GU AMC qHTS for Zika virus inhibitors (AID 1347154);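 further: 0% = no-inhibitor control and -100% = no-enzyme control; nearly all actives have a fitted effect of over 70% in size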
Method in brief: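 Unlinked Zika NS2B hydrophilic domain–NS3 protease complex at 25 nM in 10 mM Tris-HCl pH 8.0, 0.01% Tween 20, with an AMC peptide substrate. Fluorescence change (340/450 nm) over 15 min at room temperature, normalized to controls, fitted to 4-parameter Hill.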

[8] = Primary qHTS for small molecule stabilizers of the endoplasmic reticulum resident proteome: Secreted ER Calcium Modulated Protein (SERCaMP) assay (AID 1508630); further: on the % scale 0 is the no-effect control and ±100 the full control effect
Method in brief: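 GLuc-SERCaMP-expressing SH-SY5Y cells, pretreated 16 h with compound, are challenged with thapsigargin to empty ER calcium stores; after 4 h, coelenterazine is added directly to the medium and luminescence is imaged.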

[9] = qHTS profiling for inhibitors of Plasmodium falciparum proliferation (AID 504749);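 further: 0% = DMSO vehicle and full inhibition = artemisinin control; nearly all actives have a fitted effect of over 60% in size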; details: P. falciparum in erythrocytes, SYBR Green DNA, 72 h; at 28.7 µM (top of the series); parasite line A
Method in brief: (§1)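 Readout was DNA-dye fluorescence from lysed cultures, ex 485/em 535 nm. Parasitized red cells had grown 72 h with compound; data scaled between 0.29 uM artemisinin and DMSO wells and corrected using vehicle-only plates.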

3D7 = assay: as above; details: P. falciparum in erythrocytes, SYBR Green DNA, 72 h; series mostly up to 28.7 µM
Method in brief: as §1

7G8 = assay: as above; details: P. falciparum in erythrocytes, SYBR Green DNA, 72 h; series mostly up to 28.7 µM
Method in brief: as §1

AA1029 = assay: as above; details: P. falciparum in erythrocytes, SYBR Green DNA, 72 h; series mostly up to 28.7 µM
Method in brief: as §1

AS120 = assay: as above; details: P. falciparum in erythrocytes, SYBR Green DNA, 72 h; series mostly up to 28.7 µM
Method in brief: as §1

ATS189 = assay: as above; details: P. falciparum in erythrocytes, SYBR Green DNA, 72 h; series mostly up to 28.7 µM
Method in brief: as §1

ATS95 = assay: as above; details: P. falciparum in erythrocytes, SYBR Green DNA, 72 h; series mostly up to 28.7 µM
Method in brief: as §1

C2A = assay: as above; details: P. falciparum in erythrocytes, SYBR Green DNA, 72 h; series mostly up to 28.7 µM
Method in brief: as §1

CP185 = assay: as above; details: P. falciparum in erythrocytes, SYBR Green DNA, 72 h; series mostly up to 28.7 µM
Method in brief: as §1

CP191 = assay: as above; details: P. falciparum in erythrocytes, SYBR Green DNA, 72 h; series mostly up to 28.7 µM
Method in brief: as §1

CP192 = assay: as above; details: P. falciparum in erythrocytes, SYBR Green DNA, 72 h; series mostly up to 28.7 µM
Method in brief: as §1

CP194 = assay: as above; details: P. falciparum in erythrocytes, SYBR Green DNA, 72 h; series mostly up to 28.7 µM
Method in brief: as §1

CP201 = assay: as above; details: P. falciparum in erythrocytes, SYBR Green DNA, 72 h; series mostly up to 28.7 µM
Method in brief: as §1

CP203 = assay: as above; details: P. falciparum in erythrocytes, SYBR Green DNA, 72 h; series mostly up to 28.7 µM
Method in brief: as §1

CP211 = assay: as above; details: P. falciparum in erythrocytes, SYBR Green DNA, 72 h; series mostly up to 28.7 µM
Method in brief: as §1

CP215 = assay: as above; details: P. falciparum in erythrocytes, SYBR Green DNA, 72 h; series mostly up to 28.7 µM
Method in brief: as §1

CP217 = assay: as above; details: P. falciparum in erythrocytes, SYBR Green DNA, 72 h; series mostly up to 28.7 µM
Method in brief: as §1

CP237 = assay: as above; details: P. falciparum in erythrocytes, SYBR Green DNA, 72 h; series mostly up to 28.7 µM
Method in brief: as §1

CP238 = assay: as above; details: P. falciparum in erythrocytes, SYBR Green DNA, 72 h; series mostly up to 28.7 µM
Method in brief: as §1

CP247 = assay: as above; details: P. falciparum in erythrocytes, SYBR Green DNA, 72 h; series mostly up to 28.7 µM
Method in brief: as §1

CP250 = assay: as above; details: P. falciparum in erythrocytes, SYBR Green DNA, 72 h; series mostly up to 28.7 µM
Method in brief: as §1

CP252 = assay: as above; details: P. falciparum in erythrocytes, SYBR Green DNA, 72 h; series mostly up to 28.7 µM
Method in brief: as §1

CP256 = assay: as above; details: P. falciparum in erythrocytes, SYBR Green DNA, 72 h; series mostly up to 28.7 µM
Method in brief: as §1

CP260 = assay: as above; details: P. falciparum in erythrocytes, SYBR Green DNA, 72 h; series mostly up to 28.7 µM
Method in brief: as §1

CP262 = assay: as above; details: P. falciparum in erythrocytes, SYBR Green DNA, 72 h; series mostly up to 28.7 µM
Method in brief: as §1

CP265 = assay: as above; details: P. falciparum in erythrocytes, SYBR Green DNA, 72 h; series mostly up to 28.7 µM
Method in brief: as §1

Sequence of ATP-dependent 6-phosphofructokinase (Trypanosoma brucei brucei) (O15648 whole entry, looked up): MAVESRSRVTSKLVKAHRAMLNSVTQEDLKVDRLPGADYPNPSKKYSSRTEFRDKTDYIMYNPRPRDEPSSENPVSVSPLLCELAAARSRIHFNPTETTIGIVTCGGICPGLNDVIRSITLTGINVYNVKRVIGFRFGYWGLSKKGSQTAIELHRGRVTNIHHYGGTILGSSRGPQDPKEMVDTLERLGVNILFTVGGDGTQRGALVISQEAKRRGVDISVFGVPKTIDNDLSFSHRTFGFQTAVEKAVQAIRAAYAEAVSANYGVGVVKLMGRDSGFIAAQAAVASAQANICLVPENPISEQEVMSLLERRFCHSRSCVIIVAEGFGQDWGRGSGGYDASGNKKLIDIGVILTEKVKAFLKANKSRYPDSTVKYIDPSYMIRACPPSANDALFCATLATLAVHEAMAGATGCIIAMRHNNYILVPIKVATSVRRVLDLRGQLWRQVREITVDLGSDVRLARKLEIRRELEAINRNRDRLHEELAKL
Sequence of Ubiquitin carboxyl-terminal hydrolase 1 (Homo sapiens) (O94782 whole entry, looked up): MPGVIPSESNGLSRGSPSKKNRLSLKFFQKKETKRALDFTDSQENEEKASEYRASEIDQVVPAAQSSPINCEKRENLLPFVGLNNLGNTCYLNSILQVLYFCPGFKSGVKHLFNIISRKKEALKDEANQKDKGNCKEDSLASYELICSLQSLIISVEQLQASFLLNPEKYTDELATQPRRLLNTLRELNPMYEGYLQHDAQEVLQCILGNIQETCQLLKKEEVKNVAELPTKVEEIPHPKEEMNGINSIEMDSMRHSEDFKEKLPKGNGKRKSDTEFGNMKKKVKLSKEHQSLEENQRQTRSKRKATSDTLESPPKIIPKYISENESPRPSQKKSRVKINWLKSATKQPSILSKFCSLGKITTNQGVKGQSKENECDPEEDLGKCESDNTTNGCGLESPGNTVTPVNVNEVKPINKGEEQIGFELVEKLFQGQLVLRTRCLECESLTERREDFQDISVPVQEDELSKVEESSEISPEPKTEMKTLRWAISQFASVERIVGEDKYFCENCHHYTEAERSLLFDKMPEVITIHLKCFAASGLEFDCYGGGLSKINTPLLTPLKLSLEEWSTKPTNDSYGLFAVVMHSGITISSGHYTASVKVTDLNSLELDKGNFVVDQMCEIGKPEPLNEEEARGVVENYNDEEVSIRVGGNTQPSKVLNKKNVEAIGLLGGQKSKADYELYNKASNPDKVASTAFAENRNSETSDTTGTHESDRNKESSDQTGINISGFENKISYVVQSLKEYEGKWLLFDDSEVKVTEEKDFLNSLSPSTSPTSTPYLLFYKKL
Sequence of Luciferin 4-monooxygenase (Photinus pyralis) (P08659 whole entry, looked up): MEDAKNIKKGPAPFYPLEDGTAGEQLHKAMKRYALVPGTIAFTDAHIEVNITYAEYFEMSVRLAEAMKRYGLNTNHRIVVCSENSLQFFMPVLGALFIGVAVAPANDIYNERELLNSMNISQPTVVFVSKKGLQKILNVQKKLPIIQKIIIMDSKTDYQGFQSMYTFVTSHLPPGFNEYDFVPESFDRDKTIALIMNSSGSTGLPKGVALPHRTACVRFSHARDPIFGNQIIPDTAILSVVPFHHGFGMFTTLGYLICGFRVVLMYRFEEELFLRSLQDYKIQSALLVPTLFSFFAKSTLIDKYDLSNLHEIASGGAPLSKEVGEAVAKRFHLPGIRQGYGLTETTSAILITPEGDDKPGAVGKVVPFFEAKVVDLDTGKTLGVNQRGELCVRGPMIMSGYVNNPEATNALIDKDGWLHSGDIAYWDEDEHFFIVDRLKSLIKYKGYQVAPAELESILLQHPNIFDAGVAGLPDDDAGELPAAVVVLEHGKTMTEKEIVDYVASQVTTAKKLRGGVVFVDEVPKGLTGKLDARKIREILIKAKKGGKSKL

CC(=O)[C@H]1CC[C@H]2C3CC=C4C[C@@H](O)CC[C@]4(C)C3CC[C@]12C (some centres undefined)
inactive: outcome [1] | Potency [2] | Potency [3] | outcome [4] | Potency [5] | Potency [6] | Potency [7] | Potency [8] | activity, negative = inhibition [9] -13% | Potency (3D7) | Potency (7G8) | Potency (AA1029) | Potency (AS120) | Potency (ATS189) | Potency (ATS95) | Potency (C2A) | Potency (CP185) | Potency (CP191) | Potency (CP192) | Potency (CP194) | Potency (CP201) | Potency (CP203) | Potency (CP211) | Potency (CP215) | Potency (CP217) | Potency (CP237) | Potency (CP238) | Potency (CP247) | Potency (CP250) | Potency (CP252) | Potency (CP256) | Potency (CP260) | Potency (CP262) | Potency (CP265)
